Screening data as filed in PubChem.
A selection: hits, their analogues and other compounds. The true share with any hit is near 1.9%.
Calb biofilm kill = clotrimazole potentiators killing Candida biofilms, primary screen, with clotrimazole, Alamar Blue | C. albicans biofilm + clotrimazole | AID 834, 2007 | 85,000 tested, 0.14% active | inhibition, % at 6 µM;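 active means inhibition above 20%; inactive means inhibition below 20%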;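 further: preformed 24 hr biofilms exposed to compound for 48 hr; 0% = biofilm without compound and 100% = blank killed by clotrimazole plus chlorhexidine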
cytoskel mod = modifiers of F-actin cytoskeleton organization, primary screen, imaging, HUVEC, phalloidin staining, high-content imaging; HUVEC TNFa F-actin phalloidin imaging; inhibition, % at 2 µM; 91,000 tested, 0.18% active; AID 836, 2007;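 active means inhibition above the batch mean plus 3 SD and confirmed as a hit by visual image inspection, cut at about 30% in these data, passing the limit was not always enough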
sEH act = soluble epoxide hydrolase activators, primary screen, biochemical, human sEH; purified human sEH enzymatic activity, activator screen; activation, % at 2 µM; 91,000 tested, 0.04% active; in the data active means activation above about 37%
Target sequence (P34913 whole entry, looked up): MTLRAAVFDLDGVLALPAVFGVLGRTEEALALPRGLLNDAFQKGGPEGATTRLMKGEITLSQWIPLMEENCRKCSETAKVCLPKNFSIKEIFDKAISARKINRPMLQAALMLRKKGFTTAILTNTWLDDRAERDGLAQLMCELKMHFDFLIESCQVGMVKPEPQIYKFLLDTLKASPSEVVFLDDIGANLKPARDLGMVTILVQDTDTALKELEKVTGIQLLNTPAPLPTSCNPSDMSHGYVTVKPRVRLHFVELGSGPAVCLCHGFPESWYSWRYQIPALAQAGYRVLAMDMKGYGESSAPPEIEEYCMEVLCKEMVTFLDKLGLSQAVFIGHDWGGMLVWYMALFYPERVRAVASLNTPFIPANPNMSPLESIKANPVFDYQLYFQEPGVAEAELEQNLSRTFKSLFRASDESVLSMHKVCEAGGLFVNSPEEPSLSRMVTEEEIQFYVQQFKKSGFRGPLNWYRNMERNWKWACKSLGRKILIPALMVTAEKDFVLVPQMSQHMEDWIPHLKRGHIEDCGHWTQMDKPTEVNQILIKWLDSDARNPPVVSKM
sEH inhibitor = soluble epoxide hydrolase inhibitors, primary screen, biochemical, human sEH | Bifunctional epoxide hydrolase 2 (Homo sapiens), P34913 | recombinant human sEH enzymatic activity assay | inhibition, % at 2 µM | 91,000 tested, 0.34% active | AID 707, 2007; in the data active means inhibition above about 80%
Measles CPE = compounds protecting cells from measles virus cytopathic effect, primary screen, measles RdRp inhibitor project, single point, MLSMR library, absorbance; Measles virus-infected cells, CPE protection; AID 841, 2007; 140,000 tested, 1.5% active; protection (pct of control), % at 4 µM; in the data active means protection mostly above about 24%, no sharp cut-off; inactive means mostly below about 26%
Starred values were filed as active, the others as inactive; / = not tested or not shown.

SMILES	Calb biofilm kill	cytoskel mod	sEH act	sEH inhibitor	Measles CPE
O=C1CSC2(CN3CCC2CC3)N1 (stereo not drawn)	4.0	12.4	3.2	-6.9	19.1
Clc1ccc2c(c1)C(c1ccccc1Cl)=NCc1nnc(N3CCN(CCOc4ccccc4)CC3)n1-2	/	/	/	/	27.5*
O=C1C2CCN(CC2)[C@@H]1Cc1ccc2ccccc2c1O	7.1	11.2	-10.3	10.3	9.0
c1ccc2cc3cc4ccccc4cc3cc2c1	13.6	/	/	/	/
C(=NC12CN3CN(CN(C3)C1)C2)c1cccs1	/	9.6	-3.7	6.4	54.8*
OC(c1ccc(F)cc1)C(c1ccccc1)N1CCOCC1 (stereo not drawn)	1.6	3.8	-3.9	5.7	39.0*
COc1ccc(C2C(C#N)=C(N)Oc3c2c(=O)oc2ccccc32)cc1Cn1cc([N+](=O)[O-])cn1 (stereo not drawn)	/	7.1	-1.4	2.1	24.4*
C=CCn1c(O)c(C(C)=NCCc2ccccc2)c(=O)[nH]c1=O	7.7	-7.0	9.1	-9.7	23.6*
COc1ccc(CN2CCCCC2c2cccnc2)cc1C (stereo not drawn)	5.0	4.9	/	/	38.1*
Fc1ccc(C(OCCN2CCCC2)c2ccc(F)cc2)cc1	/	/	/	/	3.6
CCN1CCN(Cc2ccc(C)cc2)CC1	8.4	/	/	/	6.5
CCN1CCN(Cc2cc(C(C)(C)C)c(O)c(C(C)(C)C)c2)CC1	5.3	5.5	9.4	-8.4	60.1*
CCCC(C)(COC(N)=O)COC(=O)NC(C)C (stereo not drawn)	14.7	/	/	/	4.5
CN1C(=O)C(=Cc2ccc(-c3cccc(Cl)c3)o2)C(=O)N(C)C1=O	/	/	/	/	20.0*
O=c1[nH]c(=O)n(Cc2ccccc2)c(O)c1C=Nc1ccc(CN2CCOCC2)cc1	5.7	-19.7	-3.8	1.4	9.1
O=C(COc1ccccc1)N1CCN(CC(O)COc2ccccc2)CC1 (stereo not drawn)	4.6	34.7*	/	/	4.0
O=C(O)Cn1cc(C(=O)c2ccccc2)c2ccccc21	5.6	5.1	13.9	-16.0	39.8*
NP(=O)(OCC(F)(F)F)Oc1ccccc1 (stereo not drawn)	/	/	1.9	1.3	/
CC1CCCN(C(=O)CCl)C1 (stereo not drawn)	/	/	/	/	15.4
Fc1ccc(C(OCCN2CCCC2)c2ccc(Br)cc2)cc1 (stereo not drawn)	/	/	/	/	54.2*
Clc1ccc2c(c1)C(c1ccccc1Cl)=NCc1nnc(N3CCN(CCSc4ccccc4)CC3)n1-2	/	10.1	-9.2	10.1	10.5
CCCN(CC#CCOc1ccc(OC)cc1)CCC	6.5	5.2	12.6	-12.7	37.2*
CCC(CC)N1CCN(C(=O)Cc2ccccc2)CC1	-4.3	5.5	4.4	-0.8	42.9*
COC1=CC(=O)OC(/C=C/c2ccccc2)C1 (stereo not drawn)	4.3	/	/	/	6.8
Cc1nc2ccccc2c(=O)n1-c1ccc(F)cc1	5.5	/	/	/	31.0*
SMILES	Calb biofilm kill	cytoskel mod	sEH act	sEH inhibitor	Measles CPE
O=c1[nH]c(=O)n(CCC2=CCCCC2)c(O)c1C=NCCN1CCNCC1	5.9	21.9	-14.5	14.2	34.5*
CCCCn1c(=O)c(C=Nc2cc([N+](=O)[O-])ccc2OC)c(O)n(CCCCl)c1=O	/	/	/	/	3.7
CN1C(=O)C(=Cc2ccc(N3CCOCC3)o2)C(=O)N(C)C1=O	/	/	/	/	24.6
COc1cccc(CN2CCCCC2c2cccnc2)c1 (stereo not drawn)	8.5	3.9	/	/	12.2
N=C(N)c1c(O)n(C2CCCCC2)c(=O)n(C2CCCCC2)c1=O	4.0	4.4	-9.1	9.6	1.8
C1=C(c2c[nH]c3ccccc23)CCNC1	-0.2	4.7	4.8	-1.1	2.9
CC(NC(=O)Oc1ccccc1)C(c1cccs1)N1CCOCC1 (stereo not drawn)	9.8	6.9	2.9	0.4	16.8
O=C(Nc1cccc2ccccc12)c1nn(C23CC4CC(CC(C4)C2)C3)cc1Br	/	-13.8	9.5	-10.8	37.7*
CC(C)CCCn1c(O)c(/C=C2/C=CC=N2)c(=O)[nH]c1=O	/	/	/	/	3.4
O=c1[nH]c2ccccc2o1	/	/	/	/	45.0*
c1ccc(C2OCCN3CCCCC23)cc1 (stereo not drawn)	/	/	/	/	19.3
Cc1cccc(OCC(=O)N2CCN(Cc3ccncc3)CC2)c1	/	9.5	16.3	-18.3	42.5*
CC(C)N1CC=C(c2c[nH]c3ccccc23)CC1	/	43.5	15.1	-17.6	35.8*
CN1CCN(c2nc3ccccn3c(=O)c2C=C2C(=O)N(C)C(=O)N(C)C2=O)CC1	/	/	/	/	7.1
Cc1cc(OCc2ccc([N+](=O)[O-])cc2)c2c3c(c(=O)oc2c1)CCCC3	/	-39.9	4.1	-4.5	45.5*
O=C(Cc1ccccc1)N1CCN(C2CCCC2)CC1	-0.1	3.0	-6.6	7.7	1.8
